# Assay results: PMC7862700, “An all-to-all approach to the identification of sequence-specific readers for epigenetic DNA modifications on cytosine”
# What was measured:
# Assay in all cases: DAPPL (digital affinity profiling via proximity ligation, sequencing); 10 mM Tris-HCl pH 7.5, 50 mM NaCl, 1 mM DTT, 4% glycerol, room temperature, 30 min; GST-TFs on glutathione beads, 16-mer random dsDNA library, 0.1% formaldehyde crosslink after washing; high values mean tight binding
# FLI1 = molecular target: T1, FLI1 (Homo sapiens, UniProt Q01543 1-452); conditions: protein: recombinant; tags: N-terminal GST; dsDNA, one strand shown
# T1 sequence: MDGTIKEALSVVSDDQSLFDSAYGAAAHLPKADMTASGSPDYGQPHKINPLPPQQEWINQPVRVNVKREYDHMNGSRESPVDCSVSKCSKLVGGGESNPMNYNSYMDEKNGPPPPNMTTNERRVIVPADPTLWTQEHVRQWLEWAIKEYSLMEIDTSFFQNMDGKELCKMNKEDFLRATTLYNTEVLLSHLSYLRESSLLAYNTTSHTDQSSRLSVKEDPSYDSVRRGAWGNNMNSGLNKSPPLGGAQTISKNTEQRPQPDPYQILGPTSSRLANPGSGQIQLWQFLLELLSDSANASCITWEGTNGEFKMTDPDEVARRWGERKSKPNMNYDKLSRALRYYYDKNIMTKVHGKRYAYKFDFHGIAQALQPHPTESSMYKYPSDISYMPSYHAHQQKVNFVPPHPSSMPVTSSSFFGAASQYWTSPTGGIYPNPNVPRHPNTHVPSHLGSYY
# Method in brief: (§1)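 Human transcription factors carrying a GST fusion were produced in yeast, bound to glutathione beads, tagged with DNA barcodes and pooled together with a tag-only sample. Each pool was held with 200 nmole of a random double-stranded 16-mer DNA library in Tris/NaCl/DTT/glycerol buffer for 30 min at room temperature, then washed, crosslinked in 0.1% formaldehyde, proximity-ligated with BsaI/T4 ligase (1 h, 37 °C), PCR-amplified and sequenced on an Illumina NextSeq500. Binding signal is the read frequency of each hexamer for a given factor divided by its frequency in the tag-only sample.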
# ELK1 = molecular target: T2, ELK1 (Homo sapiens, UniProt P19419 1-428); conditions: protein: recombinant; tags: N-terminal GST; dsDNA, one strand shown
# T2 sequence: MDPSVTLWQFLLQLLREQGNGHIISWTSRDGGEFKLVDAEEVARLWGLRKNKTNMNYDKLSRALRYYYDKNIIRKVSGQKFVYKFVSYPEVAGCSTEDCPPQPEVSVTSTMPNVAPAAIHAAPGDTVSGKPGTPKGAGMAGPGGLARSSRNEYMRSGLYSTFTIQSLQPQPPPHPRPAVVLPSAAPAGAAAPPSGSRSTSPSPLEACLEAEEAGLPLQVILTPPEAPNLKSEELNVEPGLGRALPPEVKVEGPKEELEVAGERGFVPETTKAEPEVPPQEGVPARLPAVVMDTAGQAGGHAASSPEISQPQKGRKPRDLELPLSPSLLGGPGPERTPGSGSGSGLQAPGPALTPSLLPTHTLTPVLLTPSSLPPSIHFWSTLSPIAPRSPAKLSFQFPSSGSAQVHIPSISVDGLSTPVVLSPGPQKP
# Method in brief: as §1
# GABPA = molecular target: T3, GABPA (Homo sapiens, UniProt Q06546 1-454); conditions: protein: recombinant; tags: N-terminal GST; dsDNA, one strand shown
# T3 sequence: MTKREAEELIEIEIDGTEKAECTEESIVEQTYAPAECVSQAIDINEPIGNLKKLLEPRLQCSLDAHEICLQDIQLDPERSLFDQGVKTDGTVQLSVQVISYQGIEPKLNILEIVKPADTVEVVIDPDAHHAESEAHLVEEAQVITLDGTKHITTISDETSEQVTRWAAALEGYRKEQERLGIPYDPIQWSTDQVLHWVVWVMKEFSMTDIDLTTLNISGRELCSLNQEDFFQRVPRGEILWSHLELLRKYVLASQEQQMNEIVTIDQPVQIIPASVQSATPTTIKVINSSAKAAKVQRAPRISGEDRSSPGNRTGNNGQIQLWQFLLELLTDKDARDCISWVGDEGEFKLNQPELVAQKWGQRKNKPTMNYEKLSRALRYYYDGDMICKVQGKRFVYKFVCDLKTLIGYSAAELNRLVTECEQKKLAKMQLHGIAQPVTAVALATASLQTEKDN
# Method in brief: as §1
# ERG = molecular target: T4, ERG (Homo sapiens, UniProt P11308 1-479); conditions: protein: recombinant; tags: N-terminal GST; dsDNA, one strand shown
# T4 sequence: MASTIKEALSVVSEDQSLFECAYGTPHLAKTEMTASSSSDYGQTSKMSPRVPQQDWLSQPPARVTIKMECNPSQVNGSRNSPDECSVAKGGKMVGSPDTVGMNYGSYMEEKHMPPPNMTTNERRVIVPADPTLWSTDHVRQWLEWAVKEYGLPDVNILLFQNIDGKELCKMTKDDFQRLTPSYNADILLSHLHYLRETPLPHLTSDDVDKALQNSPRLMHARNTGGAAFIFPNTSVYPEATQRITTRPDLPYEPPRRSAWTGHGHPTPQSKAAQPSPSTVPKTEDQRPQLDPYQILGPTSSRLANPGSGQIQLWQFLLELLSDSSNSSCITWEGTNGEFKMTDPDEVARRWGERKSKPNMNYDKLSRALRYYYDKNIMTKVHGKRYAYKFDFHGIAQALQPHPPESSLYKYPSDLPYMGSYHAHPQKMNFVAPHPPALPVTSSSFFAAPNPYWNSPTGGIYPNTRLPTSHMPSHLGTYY
# Method in brief: as §1
# ELF1 = ELF1 (Homo sapiens, UniProt P32519 1-619); conditions: protein: recombinant; tags: N-terminal GST; dsDNA, one strand shown
# Sequence of ELF1 (P32519 whole entry): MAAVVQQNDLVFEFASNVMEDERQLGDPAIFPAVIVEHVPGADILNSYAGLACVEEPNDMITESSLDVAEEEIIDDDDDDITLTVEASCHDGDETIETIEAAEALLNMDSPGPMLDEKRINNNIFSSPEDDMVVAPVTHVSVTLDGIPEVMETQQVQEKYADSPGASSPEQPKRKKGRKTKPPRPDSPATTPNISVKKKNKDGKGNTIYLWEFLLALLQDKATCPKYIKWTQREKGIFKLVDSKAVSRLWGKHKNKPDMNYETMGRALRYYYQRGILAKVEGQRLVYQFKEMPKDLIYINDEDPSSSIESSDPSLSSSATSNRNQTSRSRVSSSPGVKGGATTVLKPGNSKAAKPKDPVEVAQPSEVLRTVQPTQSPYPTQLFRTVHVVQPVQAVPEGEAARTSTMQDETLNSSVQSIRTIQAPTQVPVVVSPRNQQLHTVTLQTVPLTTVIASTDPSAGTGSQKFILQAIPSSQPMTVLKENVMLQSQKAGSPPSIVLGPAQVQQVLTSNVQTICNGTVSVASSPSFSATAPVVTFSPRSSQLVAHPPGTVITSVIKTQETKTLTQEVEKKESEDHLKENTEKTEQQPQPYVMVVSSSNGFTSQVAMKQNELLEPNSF
# Method in brief: as §1
# EHF = molecular target: T5, EHF (Homo sapiens, UniProt Q9NZC4 1-300); conditions: protein: recombinant; tags: N-terminal GST; dsDNA, one strand shown
# T5 sequence: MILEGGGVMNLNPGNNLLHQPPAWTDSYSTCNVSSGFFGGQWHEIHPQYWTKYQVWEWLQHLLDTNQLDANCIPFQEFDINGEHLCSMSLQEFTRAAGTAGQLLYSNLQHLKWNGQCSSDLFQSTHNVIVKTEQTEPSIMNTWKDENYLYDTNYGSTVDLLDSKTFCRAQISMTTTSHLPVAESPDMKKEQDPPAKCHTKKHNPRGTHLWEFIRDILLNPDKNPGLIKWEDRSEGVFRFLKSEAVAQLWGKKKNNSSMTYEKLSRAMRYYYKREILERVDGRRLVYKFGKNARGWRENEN
# Method in brief: as §1
# SPI1 = SPI1 (Homo sapiens, UniProt P17947 1-270); conditions: protein: recombinant; tags: N-terminal GST; dsDNA, one strand shown
# Method in brief: as §1
# SPIB = SPIB (Homo sapiens, UniProt Q01892 1-262); conditions: protein: recombinant; tags: N-terminal GST; dsDNA, one strand shown
# Sequence of SPIB (Q01892 whole entry): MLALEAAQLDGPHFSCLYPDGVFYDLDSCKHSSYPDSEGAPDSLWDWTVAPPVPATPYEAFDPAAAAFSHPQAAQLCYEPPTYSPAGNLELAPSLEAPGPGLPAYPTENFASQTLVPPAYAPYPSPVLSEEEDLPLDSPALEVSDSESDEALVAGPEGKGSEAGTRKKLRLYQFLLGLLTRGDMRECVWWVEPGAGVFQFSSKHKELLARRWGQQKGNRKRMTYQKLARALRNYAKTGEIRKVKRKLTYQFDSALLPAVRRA
# Method in brief: as §1
# ELK3 = molecular target: T6, ELK3 (Homo sapiens, UniProt P41970 1-407); conditions: protein: recombinant; tags: N-terminal GST; dsDNA, one strand shown
# T6 sequence: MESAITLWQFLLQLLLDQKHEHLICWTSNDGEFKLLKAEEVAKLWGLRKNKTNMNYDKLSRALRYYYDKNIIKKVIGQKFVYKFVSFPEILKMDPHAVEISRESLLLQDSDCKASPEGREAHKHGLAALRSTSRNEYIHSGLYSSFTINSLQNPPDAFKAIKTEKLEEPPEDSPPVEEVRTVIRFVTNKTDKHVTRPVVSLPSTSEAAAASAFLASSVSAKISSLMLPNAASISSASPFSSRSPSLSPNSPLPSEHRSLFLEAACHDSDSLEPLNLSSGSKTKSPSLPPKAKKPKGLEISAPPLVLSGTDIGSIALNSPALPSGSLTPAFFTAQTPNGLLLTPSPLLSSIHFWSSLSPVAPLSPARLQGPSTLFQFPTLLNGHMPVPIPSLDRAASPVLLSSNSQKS
# Method in brief: as §1
# FEV = molecular target: T7, FEV (Homo sapiens, UniProt Q99581 1-238); conditions: protein: recombinant; tags: N-terminal GST; dsDNA, one strand shown
# T7 sequence: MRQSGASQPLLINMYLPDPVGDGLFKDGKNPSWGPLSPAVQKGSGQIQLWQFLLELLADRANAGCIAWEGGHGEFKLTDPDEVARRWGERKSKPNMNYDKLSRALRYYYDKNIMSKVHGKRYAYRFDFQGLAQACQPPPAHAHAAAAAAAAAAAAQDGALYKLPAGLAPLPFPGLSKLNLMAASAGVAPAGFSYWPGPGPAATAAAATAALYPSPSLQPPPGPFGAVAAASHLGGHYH
# Method in brief: as §1
# ETV5 = ETV5 (Homo sapiens, UniProt P41161 1-510); conditions: protein: recombinant; tags: N-terminal GST; dsDNA, one strand shown
# Sequence of ETV5 (P41161 whole entry): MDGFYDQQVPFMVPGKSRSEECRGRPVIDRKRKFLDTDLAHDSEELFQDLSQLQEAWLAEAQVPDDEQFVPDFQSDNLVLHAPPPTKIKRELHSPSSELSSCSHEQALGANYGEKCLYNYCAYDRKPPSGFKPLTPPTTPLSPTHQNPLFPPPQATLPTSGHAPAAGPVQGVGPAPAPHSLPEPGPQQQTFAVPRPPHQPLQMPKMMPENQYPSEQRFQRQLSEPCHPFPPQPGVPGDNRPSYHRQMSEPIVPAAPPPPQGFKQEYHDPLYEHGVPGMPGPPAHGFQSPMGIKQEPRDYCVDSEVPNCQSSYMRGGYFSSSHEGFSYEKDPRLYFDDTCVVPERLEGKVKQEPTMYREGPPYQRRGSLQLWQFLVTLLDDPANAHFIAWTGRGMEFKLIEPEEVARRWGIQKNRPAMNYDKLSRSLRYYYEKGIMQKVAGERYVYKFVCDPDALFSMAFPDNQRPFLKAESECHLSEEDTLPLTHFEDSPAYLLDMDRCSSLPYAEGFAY
# Method in brief: as §1
# HSF1 = HSF1 (Homo sapiens, UniProt Q00613 1-529); conditions: protein: recombinant; tags: N-terminal GST; chain copies: 3; dsDNA, one strand shown
# Sequence of HSF1 (Q00613 whole entry): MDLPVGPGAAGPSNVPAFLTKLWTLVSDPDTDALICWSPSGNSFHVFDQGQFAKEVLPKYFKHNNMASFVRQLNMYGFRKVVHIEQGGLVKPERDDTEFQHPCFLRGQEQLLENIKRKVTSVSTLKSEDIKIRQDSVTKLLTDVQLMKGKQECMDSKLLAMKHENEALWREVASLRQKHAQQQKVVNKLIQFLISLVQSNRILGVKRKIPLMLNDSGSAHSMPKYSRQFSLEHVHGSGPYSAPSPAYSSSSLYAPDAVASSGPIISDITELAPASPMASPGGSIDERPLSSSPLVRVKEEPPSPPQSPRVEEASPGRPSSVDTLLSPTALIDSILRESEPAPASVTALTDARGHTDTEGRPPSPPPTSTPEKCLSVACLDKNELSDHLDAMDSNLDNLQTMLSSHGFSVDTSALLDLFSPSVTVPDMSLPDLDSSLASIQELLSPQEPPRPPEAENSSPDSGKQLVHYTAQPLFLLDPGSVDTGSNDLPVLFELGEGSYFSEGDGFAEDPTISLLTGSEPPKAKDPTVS
# Method in brief: as §1
# SPIC = molecular target: T8, SPIC (Homo sapiens, UniProt Q8N5J4 1-248); conditions: protein: recombinant; tags: N-terminal GST; dsDNA, one strand shown
# T8 sequence: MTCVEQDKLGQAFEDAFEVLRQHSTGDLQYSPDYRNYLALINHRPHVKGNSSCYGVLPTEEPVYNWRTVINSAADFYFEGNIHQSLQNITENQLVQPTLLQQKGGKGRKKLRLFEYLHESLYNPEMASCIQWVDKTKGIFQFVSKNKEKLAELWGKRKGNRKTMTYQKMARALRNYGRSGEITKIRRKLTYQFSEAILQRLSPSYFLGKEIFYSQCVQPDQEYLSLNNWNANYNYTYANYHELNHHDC
# Method in brief: as §1
# ELF4 = ELF4 (Homo sapiens, UniProt Q99607 1-663); conditions: protein: recombinant; tags: N-terminal GST; dsDNA, one strand shown
# Sequence of ELF4 (Q99607 whole entry): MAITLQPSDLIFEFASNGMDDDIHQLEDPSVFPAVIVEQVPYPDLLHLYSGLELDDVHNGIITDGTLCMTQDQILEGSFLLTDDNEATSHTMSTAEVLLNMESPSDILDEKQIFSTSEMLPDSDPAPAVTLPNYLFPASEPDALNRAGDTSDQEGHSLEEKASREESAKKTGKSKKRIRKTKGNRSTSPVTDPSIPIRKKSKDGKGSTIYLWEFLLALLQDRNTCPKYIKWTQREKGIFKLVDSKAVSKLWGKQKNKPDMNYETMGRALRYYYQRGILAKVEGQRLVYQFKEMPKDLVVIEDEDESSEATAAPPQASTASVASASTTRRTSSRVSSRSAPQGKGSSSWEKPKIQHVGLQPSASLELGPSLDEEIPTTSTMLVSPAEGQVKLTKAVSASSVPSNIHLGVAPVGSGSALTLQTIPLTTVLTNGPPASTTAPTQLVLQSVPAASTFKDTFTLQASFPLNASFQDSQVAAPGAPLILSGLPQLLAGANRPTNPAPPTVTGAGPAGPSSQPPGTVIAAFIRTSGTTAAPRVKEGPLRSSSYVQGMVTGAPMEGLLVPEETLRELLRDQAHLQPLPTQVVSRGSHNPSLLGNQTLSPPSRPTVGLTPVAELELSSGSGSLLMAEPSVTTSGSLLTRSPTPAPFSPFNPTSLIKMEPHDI
# Method in brief: as §1
# ELK4 = molecular target: T9, ELK4 (Homo sapiens, UniProt P28324-2 1-405); conditions: protein: recombinant; tags: N-terminal GST; dsDNA, one strand shown
# T9 sequence: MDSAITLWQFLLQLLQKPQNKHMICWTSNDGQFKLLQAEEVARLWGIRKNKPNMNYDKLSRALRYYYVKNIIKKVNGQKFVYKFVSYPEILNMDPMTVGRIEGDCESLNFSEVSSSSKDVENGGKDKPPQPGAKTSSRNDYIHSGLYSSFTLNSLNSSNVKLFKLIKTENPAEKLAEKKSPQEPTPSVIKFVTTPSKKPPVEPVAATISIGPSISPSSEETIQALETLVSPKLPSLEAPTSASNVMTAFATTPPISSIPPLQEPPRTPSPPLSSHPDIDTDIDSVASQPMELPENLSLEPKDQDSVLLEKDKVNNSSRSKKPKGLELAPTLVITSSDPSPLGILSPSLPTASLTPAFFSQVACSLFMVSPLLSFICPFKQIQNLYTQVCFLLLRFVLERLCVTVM
# Method in brief: as §1
# ETV2 = molecular target: T10, ETV2 (Homo sapiens, UniProt O00321 1-342); conditions: protein: recombinant; tags: N-terminal GST; dsDNA, one strand shown
# T10 sequence: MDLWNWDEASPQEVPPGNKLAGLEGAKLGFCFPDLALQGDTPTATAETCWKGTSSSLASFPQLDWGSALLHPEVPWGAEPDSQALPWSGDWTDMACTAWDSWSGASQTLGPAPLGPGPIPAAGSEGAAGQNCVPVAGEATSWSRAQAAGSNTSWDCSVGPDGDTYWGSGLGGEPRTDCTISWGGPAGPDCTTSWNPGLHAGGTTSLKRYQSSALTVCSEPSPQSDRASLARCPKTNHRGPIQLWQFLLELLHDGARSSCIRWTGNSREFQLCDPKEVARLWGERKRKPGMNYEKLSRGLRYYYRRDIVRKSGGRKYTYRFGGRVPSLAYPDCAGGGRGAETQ
# Method in brief: as §1
# ELF3 = molecular target: T11, ELF3 (Homo sapiens, UniProt P78545 1-371); conditions: protein: recombinant; tags: N-terminal GST; dsDNA, one strand shown
# T11 sequence: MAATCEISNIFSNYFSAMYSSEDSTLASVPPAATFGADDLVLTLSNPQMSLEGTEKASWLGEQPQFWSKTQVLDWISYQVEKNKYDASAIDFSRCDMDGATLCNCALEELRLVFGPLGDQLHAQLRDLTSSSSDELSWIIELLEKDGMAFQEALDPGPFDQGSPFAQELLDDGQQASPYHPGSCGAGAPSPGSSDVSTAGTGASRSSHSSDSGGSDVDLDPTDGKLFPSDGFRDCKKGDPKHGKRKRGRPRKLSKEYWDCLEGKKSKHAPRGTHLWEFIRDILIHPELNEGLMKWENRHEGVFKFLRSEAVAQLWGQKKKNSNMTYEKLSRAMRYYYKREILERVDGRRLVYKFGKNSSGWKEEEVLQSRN
# Method in brief: as §1
# CRX = CRX (Homo sapiens, UniProt O43186 1-299); conditions: protein: recombinant; tags: N-terminal GST; dsDNA, one strand shown
# Sequence of CRX (O43186 whole entry): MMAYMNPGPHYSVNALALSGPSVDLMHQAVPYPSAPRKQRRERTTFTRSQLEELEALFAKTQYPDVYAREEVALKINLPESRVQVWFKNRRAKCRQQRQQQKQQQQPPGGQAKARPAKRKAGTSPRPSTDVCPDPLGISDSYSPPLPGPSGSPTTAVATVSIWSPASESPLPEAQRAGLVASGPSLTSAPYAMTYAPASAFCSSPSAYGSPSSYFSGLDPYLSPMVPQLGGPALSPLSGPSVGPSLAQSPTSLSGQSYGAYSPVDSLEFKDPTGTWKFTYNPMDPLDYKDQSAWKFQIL
# Method in brief: as §1
# ETV1 = ETV1 (Homo sapiens, UniProt P50549 1-477); conditions: protein: recombinant; tags: N-terminal GST; dsDNA, one strand shown
# Sequence of ETV1 (P50549 whole entry): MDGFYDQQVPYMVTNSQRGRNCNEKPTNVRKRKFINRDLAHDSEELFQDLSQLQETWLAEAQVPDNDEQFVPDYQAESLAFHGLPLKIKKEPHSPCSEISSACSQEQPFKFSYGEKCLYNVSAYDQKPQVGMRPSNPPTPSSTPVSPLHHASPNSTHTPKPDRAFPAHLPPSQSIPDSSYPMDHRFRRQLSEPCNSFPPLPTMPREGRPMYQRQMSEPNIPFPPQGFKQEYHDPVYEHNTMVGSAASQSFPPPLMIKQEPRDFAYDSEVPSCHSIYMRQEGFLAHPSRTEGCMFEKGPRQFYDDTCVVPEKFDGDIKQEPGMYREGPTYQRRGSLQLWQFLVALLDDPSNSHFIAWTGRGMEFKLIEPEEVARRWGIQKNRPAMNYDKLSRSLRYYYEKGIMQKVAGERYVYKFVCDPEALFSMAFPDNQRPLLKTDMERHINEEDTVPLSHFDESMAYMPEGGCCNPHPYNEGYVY
# Method in brief: as §1
sequence,measurement,setting,value
TAAACG,binding signal,FLI1,"1.17 fold enrichment (6-mer frequency, TF over GST control)"
same,binding signal,ELK1,"1.09 fold enrichment (6-mer frequency, TF over GST control)"
same,binding signal,GABPA,"1.15 fold enrichment (6-mer frequency, TF over GST control)"
same,binding signal,ERG,"1.09 fold enrichment (6-mer frequency, TF over GST control)"
same,binding signal,ELF1,"1.11 fold enrichment (6-mer frequency, TF over GST control)"
same,binding signal,EHF,"1.17 fold enrichment (6-mer frequency, TF over GST control)"
same,binding signal,SPI1,"1.13 fold enrichment (6-mer frequency, TF over GST control)"
same,binding signal,SPIB,"1.19 fold enrichment (6-mer frequency, TF over GST control)"
same,binding signal,ELK3,"1.13 fold enrichment (6-mer frequency, TF over GST control)"
same,binding signal,FEV,"1.12 fold enrichment (6-mer frequency, TF over GST control)"
same,binding signal,ETV5,"1.07 fold enrichment (6-mer frequency, TF over GST control)"
same,binding signal,HSF1,"1.19 fold enrichment (6-mer frequency, TF over GST control)"
same,binding signal,SPIC,"1.05 fold enrichment (6-mer frequency, TF over GST control)"
same,binding signal,ELF4,"1.13 fold enrichment (6-mer frequency, TF over GST control)"
same,binding signal,ELK4,"1.2 fold enrichment (6-mer frequency, TF over GST control)"
same,binding signal,ETV2,"1.09 fold enrichment (6-mer frequency, TF over GST control)"
same,binding signal,ELF3,"1.07 fold enrichment (6-mer frequency, TF over GST control)"
same,binding signal,CRX,"1.44 fold enrichment (6-mer frequency, TF over GST control)"
same,binding signal,ETV1,"1.13 fold enrichment (6-mer frequency, TF over GST control)"
